Assay results reported in PubChem BioAssay (NCATS).
Several values for one entry are separate records, joined by “and”; a condition that tells them apart may be missing. Equal values may be shown once. Records with an inconclusive call do not appear. A number with no mark means an inactive call. Activity calls are given as the source filed them. Calls follow the shape of the dose curve; as a rule, active = well fitted curve in the direction sought with a large enough effect; inconclusive = small, poorly fitted or top-dose-only effect, or another doubt; inactive = no such curve, though single readings can be large; an effect the other way counts as inactive or inconclusive.

Key:
[1] = Viability qHTS for spleen associated tyrosine kinase inhibitor (SYKi) drug resistant MV4-11 cells (AID 1963824); also: nearly all actives have a fitted effect of over 35% in size
Summary of the method: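 SYK-inhibitor-resistant MV4-11 AML cells were seeded at 500 per well onto compound and cultured 72 hours (37 °C, 5% CO2). CellTiter-Glo was then added, and after 10 min at room temperature, luminescence gave viability.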

[2] = Quantitative highthroughput screen to assess conditional lethalithy of NOMO1 cells grown in RPMI1640 with untreated serum (RPMI+s) (AID 1963876); also: nearly all actives have a fitted effect of over 35% in size;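 as to Viability: 100% = DMSO wells and 0% = empty wells without cells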
Summary of the method: (§1)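 Each medium arm—HPLM with 10% dialyzed FBS, or RPMI1640 with 5 mM glucose and 10% untreated or dialyzed FBS—was screened against an 11-point, 3-fold compound titration for 48 h at 37 °C, with CellTiter-Glo luminescence as endpoint.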

[3] = Quantitative highthroughput screen to assess conditional lethalithy of SEM cells grown in Human Plasma-Like Medium with dialyzed fetal bovine serum (HPLM+ds) (AID 1963882); also: nearly all actives have a fitted effect of over 35% in size; as to Viability: series mostly up to about 46 µM
Summary of the method: as §1

[4] = Quantitative highthroughput screen to assess conditional lethalithy of SEM cells grown in RPMI1640 with unreated serum (RPMI+s) (AID 1963883); also: nearly all actives have a fitted effect of over 35% in size;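 as to Viability: 100% = DMSO wells and 0% = empty wells without cells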
Summary of the method: as §1

[5] = Cellular viability qHTS for adrenocortical cancer (ACC) cell line SW-13 (AID 1963989); conditions: SW-13 ACC cells viability, CellTiter-Glo, 48 h; activity (max response): active compounds read low; also: nearly all actives have a fitted effect of over 65% in size;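 as to activity (max response): cells grown in serum-free medium with ITS supplement; % is scaled to controls: 0 for no effect and ±100 for the full control effect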
Summary of the method: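 Viability was read as CellTiter-Glo luminescence after 48 h compound treatment (up to 46 uM final) of SW-13 cells grown serum-free; titration curves were fit with a four-parameter logistic model to give IC50 and efficacy.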

[6] = Cellular viability qHTS for adrenocortical cancer (ACC) cell line NCI-H295R (AID 1963990); also: nearly all actives have a fitted effect of over 60% in size;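 as to activity change, negative = viability loss: 0% = DMSO only wells and -100% = full killing with cytotoxic reference compound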
Summary of the method: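 CellTiter-Glo ATP luminescence, read 48 h after compound addition, measured viability of NCI-H295R adrenocortical cells grown serum-free with ITS. Final concentrations spanned up to 46 uM. Data normalized to DMSO and doxorubicin, fitted for IC50 and maximal response.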

[7] = Quantitative highthroughput screen to assess conditional lethalithy of P12 Ichikawa cells grown in RPMI1640 with dialyzed fetal bovine serum (RPMI+ds) (AID 1963880); conditions: Potency: P12-Ichikawa viability; also: nearly all actives have a fitted effect of over 35% in size;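 as to Viability: 100% = DMSO wells and 0% = empty wells on each plate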
Summary of the method: as §1

[8] = Quantitative highthroughput screen to assess conditional lethalithy of P12 Ichikawa cells grown in RPMI1640 with untreated serum (RPMI+s) (AID 1963881); conditions: Potency: viability; also: nearly all actives have a fitted effect of over 35% in size;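 as to Viability: series mostly up to about 46 µM; 100% = DMSO wells and 0% = empty wells without cells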
Summary of the method: as §1

[9] = Quantitative highthroughput screen to assess conditional lethalithy of SEM cells grown in RPMI1640 with dialyzed fetal bovine serum (RPMI+ds) (AID 1963884); also: nearly all actives have a fitted effect of over 35% in size;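 as to Viability: series mostly up to about 46 µM; 100% = DMSO control wells and 0% = empty wells without cells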
Summary of the method: as §1

[10] = Quantitative highthroughput screen to assess conditional lethalithy of NOMO1 cells grown in Human Plasma-Like Medium with dialyzed fetal bovine serum (HPLM+ds) (AID 1963878); also: nearly all actives have a fitted effect of over 35% in size;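 as to Viability: 100% = DMSO wells and 0% = empty wells on each plate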
Summary of the method: as §1

[11] = Quantitative highthroughput screen to assess conditional lethalithy of P12 Ichikawa cells grown in Human Plasma-Like Medium with dialyzed fetal bovine serum (HPLM+ds) (AID 1963879); conditions: Potency: viability; also: nearly all actives have a fitted effect of over 35% in size; as to Viability: series mostly up to about 46 µM
Summary of the method: as §1

[12] = Quantitative highthroughput screen to assess conditional lethalithy of NOMO1 cells grown in RPMI1640 with dialyzed fetal bovine serum (RPMI+ds) (AID 1963877); also: nearly all actives have a fitted effect of over 30% in size;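 as to Viability: series mostly up to about 46 µM; 100% = DMSO control wells and 0% = empty wells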
Summary of the method: as §1
Potency is read from the fitted curve at half-maximal effect.

CN(C(=O)c1ccc(F)cc1C(F)(F)F)C1CCN(c2nnc(-c3ccnn3C)c3ccccc23)CC1
Potency [1]: 18.4 µM (active)
Potency [2]: inactive
Potency [3]: inactive
Potency [4]: inactive
activity (max response) [5]: -13.3%
Potency [6]: inactive

O=C(O)c1ccc2cc(-c3ccc(O)c(C45CC6CC(CC(C6)C4)C5)c3)ccc2c1
Potency [1]: 0.417 µM (active)
Potency [2]: 1.05 µM (active)
Potency [7]: 0.418 µM (active)
Potency [8]: 0.469 µM (active)
Potency [3]: 0.372 µM (active)
Potency [9]: 0.235 µM (active)
Potency [6]: 0.708 µM (active)

C[C@H](c1ccc(F)cc1CCCC(=O)O)N(c1cc(F)ccc1F)S(=O)(=O)c1ccc(Cl)cc1
Potency [1]: 18.6 µM (active)
Potency [2]: inactive
Potency [10]: inactive
Potency [11]: inactive
Potency [7]: inactive
Potency [6]: inactive

CN(C)C(=O)c1ccc(S(=O)(=O)c2ccc(NC(=O)[C@@](C)(O)C(F)(F)F)c(Cl)c2)cc1
Potency [1]: 9.2 µM (active) and 3.72 µM (active)
Potency [2]: 11.8 µM (active)
Potency [10]: 10.5 µM (active)
Potency [8]: 14.8 µM (active)
Potency [4]: 11.8 µM (active)
Potency [6]: inactive

CCN(CCO)CCCC(C)Nc1ccnc2cc(Cl)ccc12 (stereo not drawn)
viability, % of control [1]: 88.8% [at 4.97 µM]
Potency [2]: 10.5 µM (active)
Potency [11]: 4.18 µM (active)
Potency [7]: 2.64 µM (active)
Potency [8]: 10.5 µM (active)
activity (max response) [5]: 4.84% and 9.37%
activity change, negative = viability loss [6]: 1.42% [at 3.81 µM] and 0.71% [at 3.81 µM]

Nc1nc2[nH]cc(CCc3ccc(C(=O)N[C@@H](CCC(=O)O)C(=O)O)cc3)c2c(=O)[nH]1
Potency [1]: 0.263 µM (active)
Potency [2]: inactive
Potency [6]: 3.16 µM (active)

CCc1cc(-c2n[nH]c(C)c2-c2ccc3c(c2)OCCO3)c(O)cc1O
Potency [1]: 4.17 µM (active)
Potency [2]: 9.35 µM (active)
Potency [10]: 11.8 µM (active)
Potency [5]: 14.1 µM (active)
Potency [6]: 15.8 µM (active)

COc1ccc(C2=N[C@H](c3ccc(Cl)cc3)[C@H](c3ccc(Cl)cc3)N2C(=O)N2CCNC(=O)C2)c(OC(C)C)c1
Potency [1]: 16.6 µM (active)
Potency [2]: 23.5 µM (active)
Potency [10]: 10.5 µM (active)
Potency [11]: 10.5 µM (active)
Potency [3]: 0.235 µM (active)
Potency [4]: 0.418 µM (active)
Potency [9]: 0.187 µM (active)
Potency [5]: 31.6 µM (active)

CN(C)c1ccccc1CN1CCCN(Cc2ccccc2N(C)C)C1c1ccncc1
Potency [1]: 7.42 µM (active)
Potency [2]: inactive
Potency [11]: inactive
Potency [7]: inactive
Potency [8]: inactive
Potency [3]: inactive
Potency [9]: inactive
Potency [5]: 28.2 µM (active)
Potency [6]: 28.2 µM (active)

CN(C)CC(C)(C)CNc1nn2c(-c3ccccc3)nnc2cc1C1CCC1
Potency [1]: 0.0103 µM (active)
Potency [2]: 20.9 µM (active)
Potency [10]: 10.5 µM (active)
Potency [11]: 10.5 µM (active)
Potency [7]: 18.7 µM (active)
Potency [8]: 16.6 µM (active)
activity (max response) [5]: -3.73%

CNC(=O)CN1CCC(Oc2cc3c(Nc4cccc(Cl)c4F)ncnc3cc2OC)CC1
Potency [1]: 11.6 µM (active)
Potency [2]: 0.372 µM (active)
Potency [11]: 2.64 µM (active)
Potency [7]: 3.32 µM (active)
Potency [3]: inactive
Potency [5]: 0.562 µM (active)
Potency [6]: inactive

NC(=O)N1CCC(CC(=O)N2CCC([C@H]3c4ncc(Br)cc4CCc4cc(Cl)cc(Br)c43)CC2)CC1
Potency [1]: 4.17 µM (active)
Potency [12]: inactive

N#CC[C@H](C1CCCC1)n1cc(-c2ncnc3[nH]ccc23)cn1
Potency [1]: 20.6 µM (active)
Potency [2]: 14.8 µM (active)
Potency [10]: 7.43 µM (active)
activity (max response) [5]: -17.5%

c1ccc2c(Cc3c[nH]c4ccccc34)c[nH]c2c1
Potency [1]: 20.9 µM (active)
Potency [2]: inactive
Potency [10]: 20.9 µM (active)

Cc1cc(Cl)ccc1OCCCC(=O)NO
Potency [1]: 13.2 µM (active)
Potency [2]: 14.8 µM (active)
Potency [11]: 8.33 µM (active)
Potency [7]: 1.48 µM (active)
Potency [8]: 5.9 µM (active)
Potency [3]: 9.35 µM (active)
Potency [4]: 10.5 µM (active)
Potency [9]: 9.35 µM (active)
Potency [6]: 1.26 µM (active)

CN1N=C(N)c2cn([C@@H]3O[C@H](COP(=O)(O)O)[C@@H](O)[C@@H]3O)c3ncnc1c23
Potency [1]: 0.0742 µM (active)
Potency [10]: 5.26 µM (active)
Potency [3]: 0.0296 µM (active)
Potency [4]: 0.0296 µM (active)
Potency [9]: 0.0074 µM (active)

CC(C)OC(=O)OCOP(=O)(CO[C@H](C)Cn1cnc2c(N)ncnc21)OCOC(=O)OC(C)C
Potency [1]: 9.44 µM (active)
Potency [12]: 23.5 µM (active)
Potency [11]: inactive
Potency [7]: inactive
Potency [6]: inactive

CN1CCc2c(n(Cc3ccc(C(=O)NO)cc3)c3ccccc23)C1
Potency [1]: 18.6 µM (active)
Potency [12]: inactive
Potency [3]: 26.4 µM (active)
Potency [4]: 23.5 µM (active)
Potency [6]: 25.1 µM (active)

C[C@]12CC[C@H](O)CC1=CCC1C2CC[C@]2(C)C(n3cnc4ccccc43)=CCC12 (stereo partly drawn)
Potency [1]: 7.42 µM (active)
Potency [12]: inactive
Potency [10]: inactive
Potency [11]: inactive
Potency [7]: inactive
Potency [8]: inactive
Potency [3]: inactive
Potency [4]: inactive
Potency [9]: inactive
activity (max response) [5]: -10.3%
Potency [6]: inactive

CCS(=O)(=O)Nc1ccc2[nH]c(O)c(C(=Nc3ccc(CN4CCCCC4)cc3)c3ccccc3)c2c1
Potency [1]: 0.0332 µM (active)
Potency [12]: 0.833 µM (active)
Potency [10]: 4.69 µM (active)
Potency [3]: 0.0743 µM (active)
Potency [4]: 0.0935 µM (active)
Potency [9]: 0.0935 µM (active)
Potency [5]: 3.55 µM (active)
Potency [6]: 1.26 µM (active)
